Screening results from PubChem.
TRHR enhancer: qHTS for Small Molecule Agonists and Allosteric Enhancers of Human TRH Receptor: Primary Screen for Enhancers | AID 493056, 2011 | hit rate 0.66% among 360,000 | Thyrotropin-releasing hormone receptor (Homo sapiens), P34981 | enhancement, % at 2 µM | TRHR cells, fluo-8 calcium fluorescence, EC20 TRH enhancement; in the data active = enhancement above about 30%
Target sequence (P34981 whole entry, looked up): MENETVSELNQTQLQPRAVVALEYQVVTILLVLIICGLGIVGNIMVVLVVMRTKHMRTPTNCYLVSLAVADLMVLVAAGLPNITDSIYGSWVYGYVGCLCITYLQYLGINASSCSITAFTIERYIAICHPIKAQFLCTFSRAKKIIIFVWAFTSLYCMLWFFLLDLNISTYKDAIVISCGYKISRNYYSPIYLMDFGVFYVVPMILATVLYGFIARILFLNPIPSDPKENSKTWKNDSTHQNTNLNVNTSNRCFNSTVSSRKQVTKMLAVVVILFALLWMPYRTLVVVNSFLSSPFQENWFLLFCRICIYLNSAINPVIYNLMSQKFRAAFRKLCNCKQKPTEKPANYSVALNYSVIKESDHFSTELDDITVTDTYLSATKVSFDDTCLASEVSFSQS
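Enhancer read-out: after compound pinning and an initial kinetic agonist-mode read, an EC20 of TRH (10 nM final) was injected and fluo-8 calcium signal (Ex 480/Em 530) followed at 1 s/cycle for 100 cycles in TRHR-expressing cells.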
D1 antagonist: Antagonist of Human D 1 Dopamine Receptor: qHTS; hit rate 3.2% among 360,000; AID 504652, 2011; activity change, negative = inhibition, % at 10 µM; D(1A) dopamine receptor (Homo sapiens), P21728; HEK293 TREx D1 cells, calcium flux, dopamine EC80; hits give low values; in the data active = activity change below about -30%
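Inducible Hek293 Trex D1 cells (tetracycline, overnight, 30 C). Calcium dye 30–90 min RT. Antagonist mode: EC80 dopamine added after 180 s compound read.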
TRHR ag: qHTS for Small Molecule Agonists and Allosteric Enhancers of Human TRH Receptor: Primary Screen for Agonists; TRHR cells, calcium flux fluo-8, FDSS agonist mode; activation, % at 2 µM; hit rate 0.18% among 360,000; AID 493084, 2011
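TRHR-expressing cells, plated overnight in medium with 10% serum, were loaded with fluo-8 calcium dye at room temperature. After a 10 s baseline, library compound was pin-added and calcium release was recorded kinetically (ex 480/em 530) as agonist response.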
D1 agonist: Allosteric Agonists of the Human D1 Dopamine Receptor: qHTS; hit rate 1% among 360,000; activation, % at 2 µM; HEK293 T-REx D1 cells, calcium flux, agonist mode
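Agonism was scored from calcium flux recorded over 180 s (1 read/s) after pintool compound addition, following a 10-cycle baseline. Cells were inducible force-coupled HEK293 TREx D1, plated overnight at 30 C and loaded with no-wash calcium dye.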
D1 PAM: Potentiators of Human D1 Dopamine Receptor: qHTS; HEK293 TREx D1 cells, calcium flux, dopamine EC20 potentiation; potentiation, % at 10 µM; hit rate 0.036% among 360,000; in the data active = potentiation above about 30%
Large screens that a line does not name were inactive. Shown are actives, neighbours in structure and some others; about 4.7% of the full set was active somewhere. Cut-off read from the data, not from the text of the source, unless noted: active = activation above about 30%; inactive = the rest.

Cc1ccc(S(=O)(=O)Nc2cccc3c2CCCC3)cc1	D1 antagonist -31.9
CC(=O)Nc1ccc(C(=S)NCC2(N(C)C)CCCCC2)cc1	none
CCc1ccccc1NC(=O)Nc1c[nH]c(=O)[nH]c1=O	none
COc1ccc(S(=O)(=O)N2CCCCC2C(=O)O)cc1OC (centres undefined)	TRHR enhancer 32.8
O=C(CCc1ccccc1)NCCC1=CCCCC1	D1 antagonist -33
COc1ccccc1CNC(=O)c1ccc2[nH]c(C)c(C)c2c1	none
COc1ccc(-c2cc(-c3ccc(O)cc3)nc(N)c2C#N)cc1	none
Cc1oc(-c2ccc(C(=O)NCCc3ccc(Cl)cc3)cc2)nc1CSc1ccccc1	D1 agonist 32
NC(=O)COC(=O)CN1C(=O)C2CCCCC2C1=O (centres undefined)	none
COc1ccc(OC)c(C2=C/C(=C/c3ccccn3)C(=O)O2)c1	D1 antagonist -55.8, D1 agonist 188.8
CC(C)Oc1ccc(CNS(=O)(=O)c2cnc(N)nc2)cc1	none
O=C(CSc1nc2ccccc2[nH]1)NC(=O)NCc1ccco1	D1 antagonist -40
c1ccc(CCNCCOc2ccccc2)cc1	D1 antagonist -53
CCOC(=O)c1nn(-c2ccccc2)c(=O)c(C#N)c1C	none
O=C(Nc1ccc(Cl)c(Cl)c1)C1CCN(C(=O)c2ccco2)CC1	D1 agonist 41
COc1ccc(-n2nc(C(=O)NCc3ccc(F)cc3Cl)c3c4ccccc4n(C)c3c2=O)cc1Cl	none
Cc1ccc(NC(=S)NC2CCCCC2)cc1S(=O)(=O)N(C)C	D1 antagonist -34
CC(C)Oc1ccc(C(CCNCc2ccc(O)cc2)c2ccccc2)cc1 (centres undefined)	D1 agonist 39
COc1cc2c(c(OC)c1OC)-c1c(cc(OC)c(OC)c1OC)C[C@H](C)[C@H](C)C2	none
Cc1nnsc1C(=O)Oc1ccc(Cl)cc1	none
COc1cccc(-c2nn(-c3ccccc3)cc2C(=O)O)c1	none
C=CCOc1ccc(/C(O)=C2/C(=O)C(=O)N(CCCn3ccnc3)C2c2cccs2)cc1 (centres undefined)	D1 antagonist -52.1
O=C(O)c1ccccc1-c1ccccc1C(=O)Nc1ccc(-c2nc3cc(Cl)ccc3o2)cc1	D1 antagonist -30.5
O=c1[nH]cnc2sc3c(c12)CCC3	TRHR enhancer 33
Cc1ccc(S(=O)(=O)N2CCN(C)CC2)cc1[N+](=O)[O-]	none
CCN(CC)c1ccc(/C=C(\C#N)c2ccccn2)cc1	D1 antagonist -87, D1 agonist 35
CCCN1Cc2cccc(C(=O)Nc3ccc(C(C)=O)cc3)c2C1=O	none
O=C(Nc1ccc(Cl)cn1)c1ccc2[nH]c(=O)c(=O)[nH]c2c1	D1 antagonist -30.1
Cc1ccccc1CN1CCN(CC(=O)NCCCN2CCN(c3ccc(F)cc3)CC2)C1=O	D1 antagonist -65
CCOc1cccc2sc(N(CCN(CC)CC)C(=O)c3ccco3)nc12	none
COc1ccccc1-c1nc(SCC(=O)Nc2ccc(C)c(C)c2)n[nH]1	none
O=C(N/N=C/c1ccc([N+](=O)[O-])cc1)c1ccc(NS(=O)(=O)c2cccs2)cc1	none
NS(=O)(=O)c1ccc(CCNC(=O)CN2CCC(Cc3ccccc3)CC2)cc1	D1 antagonist -44
CCOC(=O)c1ccc(N2C(=O)c3n[nH]c(-c4cccs4)c3C2c2cccc(F)c2)cc1 (centres undefined)	none
Cc1cc(=O)n2nc(N3CCCC(C(=O)NCCCN4CCc5ccccc5C4)C3)sc2n1 (centres undefined)	D1 antagonist -32
COc1ccc(NC(=O)N2CCC(c3nc(-c4cccs4)no3)CC2)cc1	none
Oc1ccc(CCNc2c3ccccc3nc3ccccc23)cc1O	D1 antagonist -51
O=c1n(Cc2ccc(F)cc2)c2ccccc2c2nc(-c3ccccc3)nn12	none
Cc1ccc(C)c(N2CCN(CCCNC(=O)Cn3cc4c(n3)CCC(C)C4)CC2)c1 (centres undefined)	D1 agonist 48
